Test results from PubChem BioAssay (NCI).
Compounds without any hit were thinned out: in the full panel of roughly 83,000, 20% have a hit.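 Compound tested at a single concentration for 48 hours in 96-well plates; a percent growth value below 10 was scored as active.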 Unmarked numbers belong to inactive results. Active and inactive are the calls of the source.

Tested on: SK-OV-3 ovarian
Experiment: NCI-60 one-dose screen, 48 h (100 = growth as untreated, 0 = no growth, -100 = all killed)
Conditions: 10 µM unless noted

SMILES | growth
Cc1csc(-c2nnc(Nc3ccc(Oc4ncccc4-c4ccnc(N)n4)cc3)c3ccccc23)c1 | 53%
CC(C)CC(=O)Nc1n[nH]c2c1CN(C(=O)C1CCN(C)CC1)C2(C)C | -1.71% (active)
Cc1ccccc1N1C(c2ccccc2)=NNC12C=CC(=O)C=C2Cl (stereo not drawn) | 90.2%
C=CCn1c(=O)c2cnc(Nc3ccc(N4CCN(C)CC4)cc3)nc2n1-c1cccc(C(C)(C)O)n1 | -1.76% (active)

Tested on: IGROV1 ovarian
Experiment: as above
Conditions: 10 µM unless noted

SMILES | growth
Cc1cc(C)n(CC(=O)Nc2ccc(-c3nc4ccccc4s3)cc2)n1 | 97.4%
CNS(=O)(=O)Nc1nccc(Cc2c(C)c3ccc(Oc4ncccn4)cc3oc2=O)c1F | 28.7%
C[C@@H](Oc1cc(-n2cnc3ccc(CN4CCN(C)CC4)cc32)sc1C(N)=O)c1ccccc1C(F)(F)F | 16.8%
COc1ccc(Cl)c(Nc2nc3ccccc3nc2NS(=O)(=O)c2cccc(NC(=O)C(C)(C)N)c2)c1 | -16.9% (active)
COc1ccc(-c2ccc3c(N4CCOC[C@@H]4C)nc(N4CCOC[C@@H]4C)nc3n2)cc1CO | -33.2% (active)
O=C(Nc1cccc(Cl)c1)Nc1ncc(CCNc2ncnc3ccsc23)s1 | 36%
C#Cc1cccc(Nc2ncnc3cc(OCCOC)c(OCCOC)cc23)c1 | 8.02% (active)
O=C(Nc1ccc(Nc2ncnc3sc4c(c23)CCOC4)cc1)Nc1ccc(Cl)c(C(F)(F)F)c1 | 79.5%
CCCCN1C(=O)c2cccc3c(-c4ccc5c(c4)ncn5C4CCCCC4)ccc(c23)C1=O | 108%
